Reference: PubChem BioAssay (NCATS)
Inconclusive results are not listed. Calls of active or inactive are those of the source. Unless noted, the call rests on the fitted dose curve; in most records, active means well fitted curve in the direction sought with a large enough effect; inconclusive means small, poorly fitted or top-dose-only effect, or another doubt; inactive means no such curve, though single readings can be large; an effect the other way counts as inactive or inconclusive.

How the values were obtained:
[1] = target: Lysosomal acid glucosylceramidase (Homo sapiens) (UniProt P04062); experiment: Glucocerebrosidase-p2 (AID 348; in the data active means potency below about 10 µM; further: potency means the concentration at half of the fitted maximal effect); settings: purified GBA, blue fluorogenic substrate, 40 min
Summary of the method: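 Normal human glucocerebrosidase (0.2 nM) with blue fluorogenic substrate (80 uM final) in citrate/phosphate pH 5.9 with 10mM sodium taurocholate, 0.01% tween-20; 40 min RT, NaOH/glycine stop; fluorescence Ex 365/Em 440; AC50 from a titration from 0.6 nM upwards.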

[2] = AP1 Signaling Pathway (AID 357; active means well fitted curve in either direction with a large enough effect, not every such curve was filed as active;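 further: ME-180 reporter cells stimulated with EGF at its EC50 level; on the % scale 0 is the no-effect control and ±100 the full control effect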); settings: ME-180 AP-1-bla reporter, EGF-induced, beta-lactamase ratio, 5 h; at 7.69 µM (top of the series) unless noted
Summary of the method: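 A ratiometric CCF4 readout (405 nm excitation; 460 and 530 nm emission) quantified AP-1-driven beta-lactamase in ME-180 cells after 5 h with compound and EC50 EGF; AC50 values were derived for activators and inhibitors.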

[3] = NFAT Signaling Pathway (AID 444; active means well fitted curve in either direction with a large enough effect, not every such curve was filed as active;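 further: carbachol stimulus at about its EC50 of 1 µM final; on the % scale 0 is the no-effect control and ±100 the full control effect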); settings: Jurkat NFAT-bla M1, carbachol, beta-lactamase ratio, 5 h; at 7.69 µM (top of the series) unless noted
Summary of the method: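 Jurkat cells carrying an NFAT-driven β-lactamase reporter and co-transfected muscarinic M1 receptor were treated with compound plus carbachol (1 uM final, an EC50 level) for 5 h at 37 °C. CCF4 loading followed for 1 h at RT; 460/530 nm ratio gave %activity.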

[4] = target: Glucocorticoid receptor (Homo sapiens) (UniProt P04150); experiment: GR-GFP Redistribution (AID 450;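 active means compounds whose dose series gives a full or clear partial fitted curve of increased nuclear translocation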; further: potency means the concentration at half of the fitted maximal effect); settings: U2OS GR-GFP nuclear translocation, laser cytometry, 2 h
[5] = target: Glucocorticoid receptor (Homo sapiens) (UniProt P04150); experiment: GR-EFC Redistribution (AID 451; calls by dose curve; further: potency means the concentration at half of the fitted maximal effect); settings: CHO-K1 GR-EFC translocation, beta-gal luminescence, 2 h
Summary of the method: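 CHO-K1 cells stably expressing nuclear-localized β-gal enzyme acceptor and GR fused C-terminally to the enzyme donor fragment; ligand-driven nuclear translocation restores β-gal by complementation. Compounds titrated up to 46 uM final, 2 h at 37 °C; luminescence read.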

[6] = target: Mitogen-activated protein kinase 10 (Mus musculus) (UniProt Q61831); experiment: JNK3 AlphaScreen Assay (AID 530; active means well fitted curve in either direction with a large enough effect, not every such curve was filed as active;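 further: kinase came from lysate of stimulated human HepG2 cells; signal reports phosphorylation of biotinylated GST-cJun 1-79 at Ser73 with 10 µM ATP; on the % scale 0 is the no-effect control and ±100 the full control effect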); settings: JNK3 lysate, c-Jun phosphorylation; series mostly up to 57.1 µM
Summary of the method: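 Phosphorylation of biotinylated GST-cJun(1-79) at Ser73 is measured by AlphaScreen proximity luminescence. Enzyme is JNK3 in HepG2 lysates activated with interleukin-1beta and tumor necrosis factor alpha; ATP is 10 uM final.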

[7] = target: 3',5'-cyclic-AMP phosphodiesterase 4B (Homo sapiens) (UniProt Q07343); experiment: qHTS Assay for Inhibitors of PDE-IV (AID 607; active means well fitted activation curve with a large enough effect in the main read-out, with a control signal flat, not every such curve was filed as active; further: % of control where 0% means no effect); settings: HEK293 ACTOne CNG channel cells, membrane potential fluorescence; series mostly up to 22.9 µM
Summary of the method: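 HEK293 ACTOne cells with CNG channel (1000/well), endogenous PDE4; membrane potential dye, compounds up to 22.9 uM final. Fluorescence Ex 535/Em 590; RO 20-1724 (100 uM final) as reference.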

[8] = qHTS Assay for Lipid Storage Modulators (AID 1519; calls by dose curve); settings: Drosophila S3 cells, BODIPY lipid droplet/cell ratio, laser cytometry, cells loaded with oleic acid; for activity change, negative = inhibition: at 57.5 µM (top of the series)
Summary of the method: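 Cells seeded at 5,000 per well were treated with compounds over a concentration series and loaded with oleic acid (400 uM, as added). Lipid droplet fluorescence (488 nm excitation, 500-530 nm channel) was read by laser-scanning cytometry and normalized to 20 uM Triacsin C.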

[9] = target: Dual specificity protein kinase CLK4 (Homo sapiens) (UniProt Q9HAZ1); experiment: qHTS Assay for Inhibitors of CDC-like Kinase 4 (Kinase-Glo Assay) (AID 1770); settings: recombinant Clk4, Kinase-Glo ATP depletion luminescence; series mostly up to 66.7 µM; further: nearly all actives have a fitted effect of over 65% in size; further: potency means the concentration at half of the fitted maximal effect
Summary of the method: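 Readout: Kinase-Glo luminescence from ATP left after a 4.5 h room-temperature reaction of 25 nM Clk4 with 100 uM RS peptide and 1 uM ATP (final). Buffer: 25 mM Tris pH 7.5, 10 mM MgCl2.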

[10] = target: Dual specificity protein kinase CLK4 (Homo sapiens) (UniProt Q9HAZ1); experiment: qHTS Assay for Inhibitors of CDC-like Kinase 4 (ADP-Glo Assay) (AID 1771); settings: recombinant CLK4, ADP-Glo luminescence; series mostly up to 80 µM; further: nearly all actives have a fitted effect of over 70% in size; further: potency means the concentration at half of the fitted maximal effect
Summary of the method: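 ADP production was read by ADP-Glo luminescence after residual ATP depletion, following 1 h room-temperature reaction of 25 nM Clk4, 1 uM ATP and 100 uM RS peptide with MgCl2, EGTA, DTT and Triton X-100.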

[11] = target: Ubiquitin carboxyl-terminal hydrolase 1 (Homo sapiens) (UniProt O94782); experiment: Inhibitors of USP1/UAF1: Pilot qHTS (AID 504865); settings: purified USP1/UAF1, Ub-rhodamine cleavage fluorescence; series mostly up to 54.9 µM;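 further: rhodamine fluorescence freed from ubiquitin-rhodamine substrate followed over time; top concentration of the series differs between compounds; on the % scale 0 is the no-effect control and ±100 the full control effect; nearly all actives have a fitted effect of over 35% in size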
Summary of the method: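 1nM USP1/UAF1 + cpd, 15 min RT; start w/ Ub-Rho 150nM final; kinetic FL 480/540 nm, 6 reads q60 s. Buffer 50mM HEPES pH 7.8, 0.5mM EDTA, 1mM TCEP, 0.01% Tween-20, 0.1 mg/ml BSA.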

[12] = target: Cytochrome P450 1A2 (Homo sapiens) (UniProt P05177); experiment: p450-cyp1a2 (AID 410; calls by dose curve; further: potency means the concentration at half of the fitted maximal effect); settings: recombinant CYP1A2, luciferin-ME demethylation, luminescence; series mostly up to 57 µM
Summary of the method: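 Luminescent demethylation readout: Luciferin-ME (100uM, equal to Km) turned over by 20nM CYP1A2 for 60 min at room temperature after NADPH regeneration addition, following 10 min compound preincubation. Normalization used 57 uM furafylline as full inhibition.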

[13] = Stat Signaling Pathway (AID 446; active means well fitted curve in either direction with a large enough effect, not every such curve was filed as active;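 further: ME-180 cervical cancer cells given 40 pM IL-6 alongside compound; SIE-controlled beta-lactamase reporter measured as 460/530 nm FRET emission ratio; on the % scale 0 is the no-effect control and ±100 the full control effect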); settings: ME-180 SIE beta-lactamase reporter, IL-6 stimulated, 5 h; at 7.69 µM (top of the series) unless noted
Summary of the method: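 Normalization used AC90 stimulation (300 pM IL-6) and AC90 inhibition (125 nM pan-JAK inhibitor at 40 pM IL-6). The underlying signal is SIE-driven beta-lactamase in ME-180 cells after 5 h IL-6 exposure with compound.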

[14] = target: Cytochrome P450 3A4 (Homo sapiens) (UniProt P08684); experiment: qHTS Assay for Inhibitors and Substrates of Cytochrome P450 3A4 (AID 884); settings: recombinant CYP3A4, Luciferin-PPXE luminescence; series mostly up to 57.1 µM; further: potency means the concentration at half of the fitted maximal effect; nearly all actives have a fitted effect of over 50% in size
Summary of the method: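 Luminescent readout of luciferin produced by CYP3A4 (20 nM) dealkylation of Luciferin-PPXE, 25 uM (its KM). NADPH-driven reaction ran 60 min at RT after 10 min compound preincubation; data scaled to 57 uM ketoconazole as 100% inhibition.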

[15] = target: Cytochrome P450 3A4 (Homo sapiens) (UniProt P08684); experiment: qHTS Assay for Activators of Cytochrome P450 3A4 (AID 885); settings: recombinant CYP3A4, Luciferin-PPXE luminescence, 60 min; series mostly up to 57.1 µM; further: nearly all actives have a fitted effect of over 65% in size; further: potency means the concentration at half of the fitted maximal effect
Summary of the method: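 Human CYP3A4 dealkylates Luciferin-PPXE to luciferin, which luciferase detection converts to light. Substrate was at its KM (25uM), buffer 200mM KPO4, reaction 60 min at RT.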

[16] = target: Dual specificity protein kinase CLK4 (Homo sapiens) (UniProt Q9HAZ1); experiment: qHTS Assay for Inhibitors of CDC-like Kinase 4 (ADP-FP Assay) (AID 1795); settings: Transcreener ADP fluorescence polarization; series mostly up to 50 µM; further: nearly all actives have a fitted effect of over 60% in size; further: potency means the concentration at half of the fitted maximal effect
Summary of the method: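 FP readout: Orange Transcreener ADP2 tracer (4 nM) plus ADP antibody, read after 30 min at room temperature. Kinase step: 6.25 nM Clk4, 100 uM RS peptide, 1 uM ATP, pH 7.5, 1 h.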

[17] = qHTS Assay for Identification of Small Molecule Agonists for Hypoxia Response Element Signaling Pathway (AID 914; active means well fitted activation curve with a large enough effect in the signal ratio, with a control signal flat, not every such curve was filed as active; the % refers to the signal ratio; further: % of control where 0% means no effect); settings: ME-180 (cervical carcinoma) HRE-bla reporter, beta-lactamase ratio, CoCl2, 17 h; activation: stronger effect = higher value
Summary of the method: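 HRE-bla ME-180 cells, overnight plating in Opti-MEM with 0.5% dialyzed FBS; cpd titration + EC50 CoCl2, 17 h, 37 degrees Celsius; CCF4 2.5 h RT; 460/530 nm ratio; AC50.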

[18] = measured here: cell count channel max response
[19] = measured here: lipid channel max response

Chain of Glucocorticoid receptor (Homo sapiens) (P04150 whole entry, looked up, the tested form may be a part): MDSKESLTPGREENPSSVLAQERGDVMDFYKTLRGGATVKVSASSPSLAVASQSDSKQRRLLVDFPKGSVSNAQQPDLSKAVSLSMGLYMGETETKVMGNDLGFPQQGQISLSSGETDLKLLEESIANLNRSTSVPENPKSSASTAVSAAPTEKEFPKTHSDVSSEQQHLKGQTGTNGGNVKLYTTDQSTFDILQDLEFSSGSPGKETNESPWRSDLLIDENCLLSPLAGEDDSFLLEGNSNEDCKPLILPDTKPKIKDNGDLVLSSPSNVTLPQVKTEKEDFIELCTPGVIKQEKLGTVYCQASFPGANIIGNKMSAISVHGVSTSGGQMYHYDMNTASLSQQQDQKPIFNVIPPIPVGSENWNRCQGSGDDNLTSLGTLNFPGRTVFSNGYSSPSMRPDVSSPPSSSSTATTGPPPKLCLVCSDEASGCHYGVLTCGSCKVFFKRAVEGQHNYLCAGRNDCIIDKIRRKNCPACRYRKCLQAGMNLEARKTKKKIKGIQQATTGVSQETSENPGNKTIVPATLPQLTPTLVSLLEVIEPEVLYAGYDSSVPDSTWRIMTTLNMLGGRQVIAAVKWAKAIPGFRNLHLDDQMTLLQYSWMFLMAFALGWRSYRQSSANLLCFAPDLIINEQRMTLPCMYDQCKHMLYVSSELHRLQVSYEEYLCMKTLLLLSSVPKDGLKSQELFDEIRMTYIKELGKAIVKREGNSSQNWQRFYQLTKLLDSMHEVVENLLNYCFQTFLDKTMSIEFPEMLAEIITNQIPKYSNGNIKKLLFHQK
Chain of Lysosomal acid glucosylceramidase (Homo sapiens) (P04062 whole entry, looked up): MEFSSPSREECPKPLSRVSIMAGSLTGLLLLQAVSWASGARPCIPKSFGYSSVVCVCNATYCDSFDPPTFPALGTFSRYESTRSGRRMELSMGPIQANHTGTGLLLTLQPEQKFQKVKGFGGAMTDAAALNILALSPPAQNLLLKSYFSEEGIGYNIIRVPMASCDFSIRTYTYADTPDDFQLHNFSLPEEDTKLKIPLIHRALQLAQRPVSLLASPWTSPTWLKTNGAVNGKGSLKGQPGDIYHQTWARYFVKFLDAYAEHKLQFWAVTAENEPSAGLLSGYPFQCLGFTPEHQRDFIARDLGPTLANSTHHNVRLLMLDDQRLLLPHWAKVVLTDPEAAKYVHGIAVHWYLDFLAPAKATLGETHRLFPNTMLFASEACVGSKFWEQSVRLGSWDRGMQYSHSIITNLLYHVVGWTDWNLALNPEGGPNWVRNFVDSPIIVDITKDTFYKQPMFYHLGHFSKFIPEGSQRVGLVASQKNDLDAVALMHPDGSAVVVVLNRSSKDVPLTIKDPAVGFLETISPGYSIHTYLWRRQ
Chain of Cytochrome P450 1A2 (Homo sapiens) (P05177 whole entry, looked up): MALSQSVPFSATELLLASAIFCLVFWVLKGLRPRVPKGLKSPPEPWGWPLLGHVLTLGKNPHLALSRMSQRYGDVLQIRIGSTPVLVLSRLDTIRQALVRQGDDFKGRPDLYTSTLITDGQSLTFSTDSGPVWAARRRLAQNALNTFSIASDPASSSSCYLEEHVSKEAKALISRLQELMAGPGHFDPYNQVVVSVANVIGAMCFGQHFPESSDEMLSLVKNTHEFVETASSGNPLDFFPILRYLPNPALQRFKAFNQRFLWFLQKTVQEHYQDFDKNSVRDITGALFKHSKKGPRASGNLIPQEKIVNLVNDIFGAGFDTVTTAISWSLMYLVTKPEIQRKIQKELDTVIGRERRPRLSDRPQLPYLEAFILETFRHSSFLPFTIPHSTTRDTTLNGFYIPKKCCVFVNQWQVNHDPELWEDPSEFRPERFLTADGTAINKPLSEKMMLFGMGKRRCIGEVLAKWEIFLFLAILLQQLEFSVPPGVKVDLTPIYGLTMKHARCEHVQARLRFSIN
Chain of 3',5'-cyclic-AMP phosphodiesterase 4B (Homo sapiens) (Q07343 whole entry, looked up): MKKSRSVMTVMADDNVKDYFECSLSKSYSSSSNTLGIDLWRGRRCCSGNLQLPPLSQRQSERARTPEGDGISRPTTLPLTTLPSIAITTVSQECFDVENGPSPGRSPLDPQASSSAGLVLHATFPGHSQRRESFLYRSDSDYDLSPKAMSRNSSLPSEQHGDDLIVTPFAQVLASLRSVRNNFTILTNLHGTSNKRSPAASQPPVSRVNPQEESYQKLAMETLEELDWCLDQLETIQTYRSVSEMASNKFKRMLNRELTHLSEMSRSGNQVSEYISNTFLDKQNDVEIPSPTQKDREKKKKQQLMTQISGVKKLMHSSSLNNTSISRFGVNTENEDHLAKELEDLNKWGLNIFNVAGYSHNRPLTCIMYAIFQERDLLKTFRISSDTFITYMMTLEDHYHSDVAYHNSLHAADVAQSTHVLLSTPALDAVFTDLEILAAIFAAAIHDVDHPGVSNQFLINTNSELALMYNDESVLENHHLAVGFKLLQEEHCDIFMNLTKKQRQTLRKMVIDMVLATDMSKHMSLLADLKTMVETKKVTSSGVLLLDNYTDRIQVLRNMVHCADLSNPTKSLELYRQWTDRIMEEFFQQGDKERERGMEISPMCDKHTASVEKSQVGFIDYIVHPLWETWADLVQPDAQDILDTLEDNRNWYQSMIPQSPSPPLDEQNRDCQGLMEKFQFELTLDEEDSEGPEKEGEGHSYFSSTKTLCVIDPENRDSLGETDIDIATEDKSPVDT
Chain of Dual specificity protein kinase CLK4 (Homo sapiens) (Q9HAZ1 whole entry, looked up): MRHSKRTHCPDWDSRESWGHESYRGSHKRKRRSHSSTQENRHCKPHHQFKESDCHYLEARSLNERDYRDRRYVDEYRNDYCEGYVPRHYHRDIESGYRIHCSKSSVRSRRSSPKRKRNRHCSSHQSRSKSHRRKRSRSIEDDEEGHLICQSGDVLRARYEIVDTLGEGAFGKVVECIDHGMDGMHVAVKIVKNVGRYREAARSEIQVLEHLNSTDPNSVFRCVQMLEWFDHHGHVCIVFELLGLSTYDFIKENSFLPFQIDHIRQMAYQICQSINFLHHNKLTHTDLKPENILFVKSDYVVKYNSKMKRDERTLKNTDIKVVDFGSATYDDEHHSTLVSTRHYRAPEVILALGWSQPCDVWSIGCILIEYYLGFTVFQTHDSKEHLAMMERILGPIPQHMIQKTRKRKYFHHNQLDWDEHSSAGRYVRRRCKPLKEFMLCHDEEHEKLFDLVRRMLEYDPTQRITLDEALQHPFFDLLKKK
Chain of Ubiquitin carboxyl-terminal hydrolase 1 (Homo sapiens) (O94782 whole entry, looked up): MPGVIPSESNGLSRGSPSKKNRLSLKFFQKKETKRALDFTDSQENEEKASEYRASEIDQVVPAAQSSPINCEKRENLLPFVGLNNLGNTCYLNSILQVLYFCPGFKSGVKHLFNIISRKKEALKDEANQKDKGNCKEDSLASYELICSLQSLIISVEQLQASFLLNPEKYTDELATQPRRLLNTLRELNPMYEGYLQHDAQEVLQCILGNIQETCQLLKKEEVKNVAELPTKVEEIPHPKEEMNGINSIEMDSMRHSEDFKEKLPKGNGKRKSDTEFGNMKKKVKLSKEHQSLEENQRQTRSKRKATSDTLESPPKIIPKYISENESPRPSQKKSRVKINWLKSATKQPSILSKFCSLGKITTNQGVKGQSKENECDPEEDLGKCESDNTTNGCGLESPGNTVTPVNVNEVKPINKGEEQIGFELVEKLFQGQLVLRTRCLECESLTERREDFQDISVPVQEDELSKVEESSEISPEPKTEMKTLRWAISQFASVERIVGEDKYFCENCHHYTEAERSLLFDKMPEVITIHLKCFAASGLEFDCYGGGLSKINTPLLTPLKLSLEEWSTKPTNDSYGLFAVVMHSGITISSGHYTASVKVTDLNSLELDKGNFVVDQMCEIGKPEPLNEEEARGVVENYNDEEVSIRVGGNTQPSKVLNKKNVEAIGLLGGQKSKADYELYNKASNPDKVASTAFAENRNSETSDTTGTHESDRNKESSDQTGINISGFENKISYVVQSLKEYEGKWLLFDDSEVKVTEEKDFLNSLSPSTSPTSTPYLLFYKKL
Chain of Cytochrome P450 3A4 (Homo sapiens) (P08684 whole entry, looked up): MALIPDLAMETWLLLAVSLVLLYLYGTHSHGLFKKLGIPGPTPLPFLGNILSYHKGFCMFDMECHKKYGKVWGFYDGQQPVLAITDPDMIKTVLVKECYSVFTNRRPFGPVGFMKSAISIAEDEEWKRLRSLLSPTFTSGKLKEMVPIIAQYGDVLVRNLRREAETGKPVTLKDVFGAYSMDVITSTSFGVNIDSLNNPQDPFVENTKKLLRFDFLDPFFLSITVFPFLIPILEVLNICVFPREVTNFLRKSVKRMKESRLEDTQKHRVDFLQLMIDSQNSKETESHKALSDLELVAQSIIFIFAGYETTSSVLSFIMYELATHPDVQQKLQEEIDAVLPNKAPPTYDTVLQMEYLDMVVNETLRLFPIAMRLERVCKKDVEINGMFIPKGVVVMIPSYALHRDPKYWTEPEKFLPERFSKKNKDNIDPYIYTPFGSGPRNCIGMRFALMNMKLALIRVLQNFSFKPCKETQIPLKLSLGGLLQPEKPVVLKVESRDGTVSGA

Compound: N#Cc1cccc(-c2ccc3ncnc(NCCN4CCOCC4)c3c2)c1
- Potency [1]: > 11.4 µM (inactive)
- activity change, negative = inhibition [2]: 1.43% (inactive)
- activity change, negative = inhibition [3]: 19.4% (inactive)
- Potency [4]: > 46 µM (inactive)
- Potency [5]: > 46 µM (inactive)
- Potency [6]: inactive
- Potency [7]: inactive
- activity change, negative = inhibition [8]: 4.75% (inactive)
- max response [8, 18]: 5.88%
- max response [8, 19]: 7.51%
- Potency [9]: 12.6 µM (active)
- Potency [10]: 8.91 µM (active)
- Potency [11]: inactive

Compound: O=c1c(-c2cccs2)nc2cnc(N3CCNCC3)nc2n1C1CC1
- Potency [1]: > 11.4 µM (inactive)
- activity change, negative = inhibition [2]: 5.15% (inactive)
- Potency [12]: 2 µM (active)
- activity change, negative = inhibition [3]: 0.706% (inactive)
- activity, negative = inhibition [13]: 14.5% (inactive)
- Potency [4]: > 9.22 µM (inactive)
- Potency [5]: > 46 µM (inactive)
- Potency [6]: inactive
- Potency [7]: inactive
- Potency [14]: 6.31 µM (active)
- Potency [15]: inactive
- activity change, negative = inhibition [8]: 1.95% (inactive)
- max response [8, 18]: 1.24%
- max response [8, 19]: -0.825%
- Potency [9]: inactive
- Potency [16]: inactive
- Potency [11]: inactive

Compound: COc1cccc(-c2ccc3ncnc(NCCN4CCOCC4)c3c2)c1
- activity change, negative = inhibition [2]: -12.4% (inactive)
- activity, negative = inhibition [13]: -15.6% (inactive)
- Potency [4]: > 46 µM (inactive)
- Potency [5]: > 46 µM (inactive)
- Potency [6]: inactive
- activation [17]: -14.8% (inactive)
- activity change, negative = inhibition [8]: -1.99% (inactive)
- max response [8, 18]: -14.3%
- max response [8, 19]: -15.9%
- Potency [10]: 1 µM (active)
- Potency [16]: 0.631 µM (active)
- Potency [11]: inactive

Compound: Cc1ccccc1-c1ccc2ncnc(N3CCN(C)CC3)c2c1
- Potency [1]: > 11.4 µM (inactive)
- activity change, negative = inhibition [2]: 25.8% (inactive)
- Potency [12]: 3.16 µM (active)
- activity change, negative = inhibition [3]: -10.1% (inactive)
- activity, negative = inhibition [13]: -2.42% (inactive)
- Potency [4]: > 46 µM (inactive)
- Potency [5]: > 46 µM (inactive)
- Potency [6]: inactive
- Potency [14]: 3.98 µM (active)
- Potency [15]: inactive
- activity change, negative = inhibition [8]: -2.02% (inactive)
- max response [8, 18]: 10.5%
- max response [8, 19]: -2.94%
- Potency [10]: 31.6 µM (active)
- Potency [16]: inactive
- Potency [11]: inactive

Compound: FC(F)(F)c1ccccc1-c1ccc2ncnc(NCCN3CCOCC3)c2c1
- Potency [1]: 8.84 µM (active)
- activity change, negative = inhibition [3]: 10.2% (inactive)
- activity, negative = inhibition [13]: -13.9% (inactive)
- Potency [4]: > 46 µM (inactive)
- Potency [5]: > 46 µM (inactive)
- Potency [6]: inactive
- activation [17]: -0.346% (inactive)
- activity change, negative = inhibition [8]: -5.53% (inactive)
- max response [8, 18]: 3.86%
- max response [8, 19]: -2.12%
- Potency [9]: inactive
- Potency [16]: inactive
- Potency [11]: inactive

Compound: CN1CCN(c2ncc3nc(-c4ccc(Cl)cc4)c(=O)n(Cc4ccc(F)cc4)c3n2)CC1
- Potency [1]: > 11.4 µM (inactive)
- Potency [12]: 31.6 µM (active)
- Potency [4]: > 9.22 µM (inactive)
- Potency [5]: > 46 µM (inactive)
- Potency [7]: inactive
- Potency [15]: 15.8 µM (active)
- activity change, negative = inhibition [8]: -1.37% (inactive)
- max response [8, 18]: 15.9%
- max response [8, 19]: 10.5%
- Potency [10]: inactive
- Potency [16]: inactive
- Potency [11]: inactive
